Sampled rows, rich in hits. Any-hit rate of the full collection: about 3.5%.
TEAD-YAP inh = TEAD-YAP interaction inhibition; AID 1259422; actives 1.4% (n = 640,000); HEK-TIYL cells, TEAD-Gal4/YAP UAS-luciferase luminescence; inhibition, % at 9.12 µM; in the data active means inhibition above about 32%;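 further: 0% = median of test compound wells and 100% = reference inhibitor wells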
MITF primary = human MITF inhibition, primary screen; AlphaScreen MITF homodimerization, bead proximity signal; inhibition, % at 2.6 µM; actives 0.91% (n = 650,000); AID 1259374; in the data active means inhibition above about 50%;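 further: 0% = vehicle wells with protein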
Target sequence (O75030 whole entry, looked up): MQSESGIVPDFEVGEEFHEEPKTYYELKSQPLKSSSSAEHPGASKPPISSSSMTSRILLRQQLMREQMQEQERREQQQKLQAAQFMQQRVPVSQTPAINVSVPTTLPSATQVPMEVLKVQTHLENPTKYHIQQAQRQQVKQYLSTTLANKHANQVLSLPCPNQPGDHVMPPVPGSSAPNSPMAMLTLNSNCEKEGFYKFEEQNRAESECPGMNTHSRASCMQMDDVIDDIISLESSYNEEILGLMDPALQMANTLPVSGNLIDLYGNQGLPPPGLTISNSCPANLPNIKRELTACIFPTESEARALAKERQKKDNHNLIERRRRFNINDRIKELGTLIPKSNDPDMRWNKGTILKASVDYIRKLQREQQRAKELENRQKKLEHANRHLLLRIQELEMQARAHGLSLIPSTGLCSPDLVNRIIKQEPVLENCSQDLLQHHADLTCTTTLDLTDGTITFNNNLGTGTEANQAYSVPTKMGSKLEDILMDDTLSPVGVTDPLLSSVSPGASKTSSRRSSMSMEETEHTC
FBW7 activator = activators of human E3 ligase FBW7 | Q969H0 | AlphaScreen FBW7–phospho-cyclin E peptide binding, activator screen | normalized activity (activation), % at 26.1 µM | actives 0.13% (n = 650,000) | AID 1259310; in the data active means normalized activity above about 1.9%;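 further: purified mutant Fbw7 with reduced substrate affinity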
GPR151 ag = activates the human receptor GPR151; Q8TDV0; PathHunter beta-arrestin GPR151 cells, luminescence; activation, % at 11.2 µM; actives 1% (n = 650,000); AID 1508602; in the data active means activation above about 4.9%;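 further: 0% = median of compound wells and 100% = cells with positive control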
The depositor's hits bear a star; . = not tested or not shown.

SMILES	TEAD-YAP inh	MITF primary	FBW7 activator	GPR151 ag
Cc1c(Nc2ccc([N+](=O)[O-])c3nonc23)c(=O)n(-c2ccccc2)n1C	3.1	18.7	0.0	-0.3
COc1cc(Nc2nc(C)cc(Nc3ccc(N4CCOCC4)cc3)n2)cc(OC)c1OC	69.9*	6.8	-0.2	0.1
O=C(Nc1ccc(C(=O)c2ccc(Cl)cc2)c(Cl)c1)c1cc(Cl)ccc1O	39.8*	1.3	-0.1	1.1
CC(=O)NC(c1ccc(F)cc1)c1ccc2cccnc2c1O (configuration not stated)	85.1*	44.3	-1.5	-1.3
Cc1ccc2ccc(C(Nc3ccccn3)c3ccc(N(C)C)cc3)c(O)c2n1 (configuration not stated)	6.0	13.6	-0.1	-0.3
CCCCN(C)C(=O)c1nc2ccccn2c1CN1CCN(C2CCS(=O)(=O)C2)CC1 (configuration not stated)	-2.9	-1.5	0.0	-1.0
COc1ccc(NC(=O)N2CCC(CO)(Cc3ccccc3)CC2)cc1	5.6	-4.6	-0.1	-1.0
Cc1cncc(NC(=O)c2cc(N3CCOCC3)cc(-n3cc(NC(=O)Cc4ccccc4)cn3)c2)c1	39.9*	17.3	0.1	-0.4
CCC(=O)NC(c1ccccc1Cl)c1cc(Cl)c2cccnc2c1O (configuration not stated)	50.3*	0.8	-0.3	0.2
CCN(CC)C(=O)Cc1csc2nc(-c3ccc(F)cc3)cn12	-2.8	-6.3	0.4	0.3
O=C1NC2(CCN(C(=O)c3nccc4ccccc34)CC2)Nc2ccc(Cl)cc21	77.6*	-9.2	0.0	1.1
Nc1c(C(=O)Nc2ccc(Oc3ccccc3)cc2)nnn1Cc1ccccc1	-11.7	-7.2	0.1	2.2
COc1cccc(NC(=O)NCCCNc2nc3cc4c(cc3cc2C#N)OCO4)c1	-4.4	-1.8	0.2	-0.5
Fc1ccccc1CN1CCN(C2CCN(Cc3ccccc3)CC2)CC1	-1.0	7.0	0.0	2.5
Nc1nc2c(s1)CCc1c-2cnn1-c1ccccc1	44.9*	-3.4	0.1	-0.5
c1ccc(CSc2nn3cnnc3s2)cc1	58.1*	-8.1	-0.2	0.1
CC(C)(Oc1ccc(Cl)cc1)C(=O)N1CCCC1	2.1	15.5	-0.1	0.8
C=CCSC1=C(C#N)C(c2ccc(OCc3ccccc3)cc2)CC(=O)N1 (configuration not stated)	32.9*	-9.9	0.1	-0.1
O=C(O)c1cc(O)c(O)c(O)c1	0.8	76.3*	-0.2	0.5
O=C(Nc1cccc(O)c1)c1cc(-c2ccc(F)cc2)on1	88.5*	-20.8	-0.1	-2.5
CCN(CC)S(=O)(=O)c1cc(C(=O)Oc2cccc(NC(=O)c3ccc([N+](=O)[O-])cc3)c2)ccc1C	35.6*	6.0	-0.1	-0.6
O=C(NNC(=S)Nc1ccccc1C(F)(F)F)c1ccc(Br)o1	-32.5	-20.9	0.0	-1.8
COc1cc(N2CCOCC2)ccc1/C=C1\C(=O)NC(=O)N(Cc2ccco2)C1=O	-5.7	65.6*	-0.4	0.4
CCCNc1nc(N2CCN(c3ccccn3)CC2)nc2c1ncn2-c1ccccc1	40.1*	0.4	-0.2	-0.5
C=CCNc1nc(N)c(C(N)=NC#N)s1	74.1*	-0.7	0.0	1.8
SMILES	TEAD-YAP inh	MITF primary	FBW7 activator	GPR151 ag
Brc1ccc2ncnc(NCc3ccccc3)c2c1	59.8*	-4.9	0.3	-0.1
CCc1c(C(=O)N/N=C/c2cccc(OC)c2O)nnn1-c1nonc1N	74.5*	20.2	-0.1	0.4
O=C(CNCCCO)Nc1ccccc1N1CCCCCC1	-3.9	22.3	1.1	-1.0
COc1ccc(-c2nc3ccc(C(=O)NCCN4CCOCC4)cc3s2)cc1	-17.5	3.7	-0.1	0.1
CCNc1nc(Nc2cc(OC)c(OC)c(OC)c2)c2ncn(-c3ccccc3)c2n1	47.3*	10.4	-0.1	-0.4
COCCNc1ncnc2sc3c(c12)CC(C)CC3 (configuration not stated)	-23.7	-13.4	-0.1	1.8
COc1cc(/C=C/C(=O)O)c(S(=O)(=O)NCc2ccco2)cc1OC	-12.8	7.2	0.2	-2.5
COC(=O)c1cn[nH]c1NC(=S)Nc1ccc(Br)cc1	38.6*	-4.2	-0.1	-0.4
CCOCCn1cnc2sc(C(=O)Nc3cnc4ccccc4c3)c(C)c2c1=O	78.9*	14.2	0.2	1.2
CCCCC(=O)NC(c1ccc(Cl)cc1Cl)c1ccc2cccnc2c1O (configuration not stated)	46.1*	17.4	-0.5	0.9
Cc1ccc(S(=O)(=O)NC(C)C(=O)Nc2c(F)cccc2F)cc1 (configuration not stated)	3.8	-3.6	-0.1	0.0
O/C(=C\c1ccc2ccccc2n1)c1ccc(O)cc1O	75.0*	-1.8	-0.3	-1.7
C=CCNC(=S)NNc1nc(N2CCCC2)nc(N2CCCC2)n1	7.4	2.6	0.2	-0.4
NC(=O)c1c(NC(=O)c2ccccc2)sc2c1CCCCC2	-11.5	11.5	0.1	1.0
Oc1ccccc1/C=N\Nc1nc2ccccc2o1	51.6*	22.2	-0.2	-2.7
COc1ccc(OC)c(-n2cnc3cc(C(=O)NCC(OC)OC)ccc32)c1	-0.3	5.8	-0.2	0.4
O=C(CS(=O)(=O)c1ccccc1)Nc1nc(-c2ccc3ccccc3c2)cs1	-8.3	-7.5	0.0	1.9
CC(=O)Nc1ccc(S(=O)(=O)c2ccc(NC(C)=O)cc2)cc1	-0.5	15.3	0.2	-0.9
Cc1cccc(Nc2nc(NCCO)nc(N3CCOCC3)n2)c1	-11.8	3.0	0.4	-1.2
COc1ccc(C(=O)N/N=C(/C)c2ccc(OC)cc2OC)cc1	-30.7	4.1	-0.1	1.2
COCC(C)NC(=O)c1cc(-c2cccc(OC)c2)on1 (configuration not stated)	-42.0	-19.4	1.9*	-1.5
COc1cn(-c2ccc(F)cc2)nc1C(=O)Nc1ccccc1SC	32.4*	5.6	0.1	0.8
CC(=O)NC1(c2ccccc2)CCN(C(=O)C2CC2)CC1	2.4	-8.5	-0.2	3.2
CCc1c(C)sc(NC(=O)C2C3C=CC(C3)C2C(=O)O)c1C(=O)OC (configuration not stated)	31.9*	12.0	0.0	-1.7
Cc1cccc(OCCCC(=O)Nc2nc3ccccc3[nH]2)c1	70.8*	6.0	0.5	1.5
SMILES	TEAD-YAP inh	MITF primary	FBW7 activator	GPR151 ag
Oc1cccc(/C=N/NC(=S)N/N=C/c2cccc(O)c2O)c1O	-1.4	36.9	-0.3	0.0
COc1ccccc1NC(=O)Nc1c(SC)nsc1SC	37.2*	7.5	0.0	-0.7
Cc1cccc(/C=N\NC(=O)c2ccccc2Cl)c1O	-60.6	-2.5	-0.3	1.1
CCCOCCCCCCCCCC(=O)O	.	-4.0	.	-1.4
O=C1OC(OC(=O)c2ccccc2)C(Nc2ccccc2)=C1Cl (configuration not stated)	-1.0	-2.3	0.0	-1.7
O=C(Nc1cccc(O)c1)c1cc(-c2ccc(Br)cc2)on1	73.7*	6.8	0.9	-5.6
O=C(O)CSc1nccn1-c1cccc(F)c1	-5.7	2.0	-0.1	0.2

Assay outcomes (PubChem)
